Measured values: PubChem BioAssay
Activity calls are given as the source filed them. Unless noted, how the calls were made is not given here.

Key:
[1] = tested on: Wnt5a (protein binding on small-molecule microarray); test: small molecules binding Wnt5a protein – biophysical, small-molecule microarray, 635/667 nm fluorescence, primary screen (AID 1142); conditions: 635 nm fluorescence, higher = more signal;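 further: fluorescence read at 667 nm with signal to noise per printed feature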
[2] = ATP-based viability of Huh7 replicon cells – cell-based, CellTiter-Glo luminescence, basal, 48 h, cytotoxicity control for HCV replication inhibitor project, primary screen (AID 1143); conditions: higher = more signal, called active from +8 up or from −8 down;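 further: Huh7 hepatoma cells carrying a hepatitis C replication reporter with no stimulus; test concentration not given here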
[3] = Pseudomonas biofilm growth suppression – PAO1 strain, BacTiter-Glo luminescence, LB-PBS, primary screen (AID 1144); conditions: P. aeruginosa PAO1 biofilm, 12 h, higher = more signal
[4] = basal CRE-LacZ reporter activity in PC12 – cell-based, unstimulated, primary screen (AID 1145); conditions: no forskolin, luminescence, 4.5 h, higher = more signal, called active from +8 up or from −8 down
[5] = forskolin-driven CRE-LacZ activity in PC12 – cell-based, CRE-LacZ reporter, forskolin-stimulated, primary screen (AID 1146); conditions: luminescence, 4.5 h, higher = more signal, called active from +8 up or from −8 down;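 further: PC12 cells with 6xCRE LacZ reporter stimulated by forskolin 10 µM; beta-galactosidase reporter signal reflecting CREB driven transcription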
[6] = molecular target: Streptavidin (Streptomyces avidinii) (UniProt P22629); test: compounds binding control protein streptavidin – biophysical, small-molecule microarray, 635/667 nm fluorescence, artefact control for SMM compound annotation, primary screen (AID 1147); conditions: higher = more signal;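 further: signal reflects streptavidin binding to arrayed compounds as a control protein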
[7] = probe aInhba binding on compound microarray – biochemical, small-molecule microarray, 635/667 nm fluorescence, primary screen (AID 1148); conditions: higher = more signal;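 further: score merges 667nm spot fluorescence with signal-to-noise for antibody binding to printed compounds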
Torsin-1A (Homo sapiens) [8] = molecular target: Torsin-1A (Homo sapiens) (UniProt O14656); test: TOR1A wild-type binding on microarray – cell lysate, small-molecule microarray, lysate, 635/667 nm, primary screen (AID 1149); conditions: COS7 hTOR1A-WT lysate, 635 nm fluorescence, higher = more signal
Torsin-1A (Homo sapiens) [9] = molecular target: Torsin-1A (Homo sapiens) (UniProt O14656); test: torsin A mutant lysate binding on microarrays – cell lysate, small-molecule microarray, COS7 lysate, 635/667 nm fluorescence, primary screen (AID 1150); conditions: COS7 hTOR1A mutant lysate, 635 nm fluorescence, higher = more signal;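 further: score pools 667 nm emission and signal to noise measuring lysate protein binding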
[10] = tested on: Sonic hedgehog protein (Shh); test: Sonic hedgehog microarray binding compounds – biochemical, small-molecule microarray, 635/667 nm fluorescence, primary screen (AID 1151); conditions: 635 nm fluorescence, higher = more signal;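 further: Shh protein binding to compounds spotted on small-molecule microarray slides; score combines spot fluorescence intensity with signal-to-noise across triplicate slides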

Chain of Streptavidin (Streptomyces avidinii) (P22629 whole entry, looked up): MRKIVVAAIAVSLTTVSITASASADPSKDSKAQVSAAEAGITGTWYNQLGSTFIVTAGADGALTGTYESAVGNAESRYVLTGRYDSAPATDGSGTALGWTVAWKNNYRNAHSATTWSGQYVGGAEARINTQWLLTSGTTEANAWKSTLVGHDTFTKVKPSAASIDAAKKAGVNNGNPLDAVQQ
Chain of Torsin-1A (Homo sapiens) (O14656 whole entry, looked up): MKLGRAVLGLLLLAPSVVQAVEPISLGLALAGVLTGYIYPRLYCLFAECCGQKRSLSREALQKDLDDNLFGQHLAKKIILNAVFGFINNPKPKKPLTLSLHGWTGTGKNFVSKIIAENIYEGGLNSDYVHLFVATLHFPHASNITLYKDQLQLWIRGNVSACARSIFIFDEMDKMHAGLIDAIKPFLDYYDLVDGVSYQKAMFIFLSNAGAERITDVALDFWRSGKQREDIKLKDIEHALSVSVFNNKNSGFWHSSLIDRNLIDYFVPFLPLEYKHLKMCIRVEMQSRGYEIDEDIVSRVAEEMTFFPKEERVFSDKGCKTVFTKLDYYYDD

Structure (SMILES) | composite z-score [1] | z-score [2] | z-score [3] | z-score [4] | z-score [5] | composite z-score [6] | composite z-score [7] | composite z-score (Torsin-1A (Homo sapiens) [8]) | composite z-score (Torsin-1A (Homo sapiens) [9]) | composite z-score [10]
CC(C)C(=O)N[C@H]1CCCN1C(=O)C=Cc1ccccc1 | 0.121 | 0.623 (inactive) | 0.186 (inactive) | -0.255 (inactive) | -0.135 (inactive) | 0.111 | 0.0173 | 0.445 | 0.231 | 0.769
CCOC(=O)[C@H](CC(C)C)NC(=O)CCC1CC(OC(=O)NCc2ccc3c(c2)OCO3)CC2(CCCC(COC(=O)NCCC(C)C)O2)O1 (stereo not given in full) | 0.0093 | -0.172 (inactive) | -0.32 (inactive) | -0.889 (inactive) | 0.128 (inactive) | 0.0476 | -0.128 | -0.0916 | -0.0963 | 0.54
O=C1C2=CC[C@H]3C(=O)N(c4ccc(F)cc4F)C(=O)[C@H]3[C@H]2[C@H](O)[C@@H]2O[C@H]12 | 0.28 | 0.612 (inactive) | -0.845 (inactive) | -0.202 (inactive) | 0.305 (inactive) | 0.447 | -0.0221 | 0.528 | 0.308 | 0.389
CC(C)(C)N1C(=O)[C@H]2[C@H]3[C@H](O)[C@H](O)CC(=NNC(=O)OCc4ccccc4)[C@@H]3CC[C@H]2C1=O | -0.0841 | 0.633 (inactive) | -0.0893 (inactive) | -0.0258 (inactive) | 0.314 (inactive) | 0.171 | -0.13 | 0.472 | 0.322 | 0.226
CO[C@@H]1COC(=O)CC=C[C@H](C)[C@H](OC)COC(=O)[C@@H]2CCCN2C(=O)CC=C[C@H]1C | 0.0408 | -0.754 (inactive) | 0.243 (inactive) | 0.609 (inactive) | -0.628 (inactive) | -0.0406 | -0.0112 | 0.719 | 1.22 | 1.83
CC(C)CON=C1C[C@@H](O)[C@@H](O)[C@@H]2[C@@H]3C(=O)N(c4ccc(F)cc4F)C(=O)[C@@H]3CC[C@@H]12 | -0.0608 | -3.38 (inactive) | -0.419 (inactive) | 0.151 (inactive) | 0.391 (inactive) | 0.744 | -0.0719 | 1.29 | 0.218 | 0.583
CC(C)[C@@H](OCc1ccccc1)[C@H](C)CON=C1[C@H]2CCn3c(=O)n(-c4ccccc4)c(=O)n3[C@H]2[C@H](O)[C@@H]2O[C@H]12 | 0.186 | -0.367 (inactive) | 1.21 (inactive) | -0.408 (inactive) | 1.2 (inactive) | 0.164 | -0.128 | 0.0645 | 0.41 | 0.89
CCOC(=O)[C@H](Cc1ccccc1)NC(=O)CCC1CC(OC(=O)NCCc2ccc(F)cc2)CC2(CCCC(COC(=O)NCc3cccc(C(F)(F)F)c3)O2)O1 (stereo not given in full) | 0.011 | -2.08 (inactive) | 0.885 (inactive) | -0.162 (inactive) | -0.605 (inactive) | 0.899 | -0.101 | 0.386 | 0.376 | 1.48
COC(=O)[C@@H]1CC[C@H](C)[C@@H](c2ccc(Br)cc2)N1C[C@@H](O)CN=[N+]=[N-] | 0.538 | -3.06 (inactive) | -1.91 (inactive) | 0.105 (inactive) | -0.571 (inactive) | 0.398 | -0.224 | 0.54 | -0.117 | 0.581
CO[C@H]1COC(=O)CC=C[C@@H](C)COC(=O)[C@H]2CCCN2C(=O)CC=C[C@H]1C | 0.203 | 0.0653 (inactive) | 0.106 (inactive) | -0.837 (inactive) | -1.05 (inactive) | -0.547 | -0.108 | 2.24 | 2.95 | 1.79
CCN1C(=O)[C@H]2[C@H]3[C@H](O)[C@H](O)CC(=NOC[C@@H](O)COCc4ccco4)[C@H]3CC[C@H]2C1=O | -0.13 | 0.337 (inactive) | -0.388 (inactive) | -0.926 (inactive) | -0.541 (inactive) | -1.09 | -0.241 | 3.04 | 2.87 | 1.97
O=C1[C@H]2[C@H]3[C@H](O)[C@H](O)CC(=NOC[C@@H](O)COCc4ccco4)[C@@H]3CC[C@H]2C(=O)N1Cc1ccc2c(c1)OCO2 | 0.0191 | -0.0292 (inactive) | 0.878 (inactive) | -0.0199 (inactive) | 0.506 (inactive) | -0.436 | -0.218 | 3.38 | 3 | 1.55
COC(=O)[C@H](CCSC)NC(=O)CC=C[C@@H](C)CO | 0.848 | -0.62 (inactive) | -0.449 (inactive) | 0.75 (inactive) | 0.118 (inactive) | -1.27 | -0.128 | 3.29 | 3.16 | 2.18
COc1ccc(O[C@H]2C=C[C@@H](c3ccccc3)O[C@@H]2COC(=O)NCc2cccc3ccccc23)cc1 | -0.092 | -1.55 (inactive) | 0.928 (inactive) | 0.745 (inactive) | 1.56 (inactive) | 0.493 | -0.218 | 0.0485 | 0.225 | 0.401
CC(C)=CCCC(C)=CCON=C1C[C@@H](O)[C@@H](O)[C@@H]2[C@@H]3C(=O)N([C@@H](C)c4ccccc4)C(=O)[C@@H]3CC[C@@H]12 | 0.143 | -1.19 (inactive) | 0.491 (inactive) | -0.834 (inactive) | -0.541 (inactive) | 0.242 | -0.121 | 0.337 | 1.09 | 0.672
